Results as given in PubChem BioAssay (NCATS).
Values joined by “and” are separate entries in the source; they are usually repeats but may differ in a detail not shown here. Equal entries are not always repeated. Inconclusive results are not listed. More than one record can exist for a structure, and the calls need not agree. Active and inactive are the calls of the source. Unless noted, the call rests on the fitted dose curve.

Experiments:
[1] = Cell Viability - HepG2 (AID 433); conditions: qHTS;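 further: potency means the concentration at half of the fitted maximal effect; cells exposed to compound for 40 hours; potency for ATP loss meaning cytotoxicity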
Procedure, shortened: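 Read-out is luciferase-based quantitation of cellular ATP as a measure of viable HepG2 cells after 40 h treatment at 37 °C. Signal decrease is scaled between DMSO-only and 100 uM tamoxifen controls, with AC50 fitted by the Hill equation.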

[2] = Cellular Toxicity (caspase-3) Renal Proximal Tubule (AID 667; active means well fitted curve in the direction sought with a large enough effect; an effect the other way counts as inactive or inconclusive;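 further: cells exposed to compound for 16 hours at 37 °C before detection; 0% = DMSO basal and 100% = 10 µM staurosporine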)
Procedure, shortened: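 AC50 derived by standard Hill fit of concentration-response data, normalized between DMSO basal and 10 uM staurosporine as 100% stimulation. Cells: primary rat kidney proximal tubule, 16 h treatment at 37 °C.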

[3] = Cell Viability - LYMP2-007 (AID 979; active means well fitted curve in the direction sought with a large enough effect; an effect the other way counts as inactive or inconclusive;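 further: cells exposed to compound for 24 h before reading; 0% = DMSO only and the negative end = 92 µM tetraoctylammonium bromide; nearly all actives have a fitted effect of over 60% in size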)
Procedure, shortened: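 qHTS cytotoxicity: 2500 cells/well, 5 hr 37 C settle, compound 24 hr 37 C, CellTiter-Glo 30 min RT, luminescence. Decrease in ATP = toxicity. AC50 by standard Hill equation; tetraoctylammonium bromide positive control.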

[4] = Cell Viability - LYMP2-008 (AID 980; active means well fitted curve in the direction sought with a large enough effect; an effect the other way counts as inactive or inconclusive;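 further: cells exposed to compound for 24 h at 37 °C; on the % scale 0 is the no-effect control and ±100 the full control effect; nearly all actives have a fitted effect of over 60% in size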)
Procedure, shortened: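 Luminescent ATP read-out (CellTiter-Glo, 30 min RT) after 24 hr compound exposure at 37 C of human lymphoblastoid cells in complete medium. Decrease in ATP taken as cytotoxicity; AC50 derived by standard Hill fit of qHTS concentration-response data.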

[5] = target: Estrogen receptor (Homo sapiens) (UniProt P03372); experiment: qHTS assay for small molecule agonists of estrogen receptor alpha signaling (AID 588514);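 further: 0% = vehicle only and 100% = reference agonist; nearly all actives have a fitted effect of over 70% in size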
Procedure, shortened: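 Read-out: CCF4 fluorescence from a beta-lactamase reporter in ER-alpha-UAS-bla HEK 293 cells after 18 hrs of compound exposure at 37 C. Normalized to 20 nM 17-beta-estradiol (100%) and DMSO (0%).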

[6] = target: Bile acid receptor (Homo sapiens) (UniProt Q96RI1); experiment: qHTS assay for small molecule antagonists of farnesoid X receptor signaling (AID 588526); further: on the % scale 0 is the no-effect control and ±100 the full control effect
Procedure, shortened: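 Beta-lactamase reporter antagonist mode: HEK293T FXR-UAS-bla cells, titrated compound, CDCA stimulation, 16 h 37 C, CCF4 dye 2 h RT. Data normalized to CDCA 50 uM and DMSO; Hill-fit IC50.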

[7] = target: Glucocorticoid receptor (Homo sapiens) (UniProt P04150); experiment: qHTS assay for small molecule antagonists of glucocorticoid receptor signaling (AID 588533; active means well fitted inhibition curve with a large enough effect in the signal ratio, with a control signal flat, not every such curve was filed as active; the % refers to the signal ratio;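 further: cells stimulated with 2 nM dexamethasone as agonist; on the % scale 0 is the no-effect control and ±100 the full control effect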)
Procedure, shortened: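 Antagonist-mode qHTS: compound titrations added to GRE-bla HeLa cells, then dexamethasone 2 nM final; 18 h, 37 C. CCF4 FRET fluorescence normalized to dexamethasone and DMSO; IC50 from Hill fit.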

[8] = qHTS assay for small molecule antagonists of peroxisome proliferator-activated receptor delta signaling (AID 588535; active means well fitted inhibition curve with a large enough effect in the signal ratio, with a control signal flat, not every such curve was filed as active; the % refers to the signal ratio;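 on max response: cells co-treated with a PPAR-delta agonist as stimulator during compound exposure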); conditions: HEK293T PPARd-UAS-bla, beta-lactamase FRET ratio, 18 h; 460 nm channel
Procedure, shortened: (§1)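 Antagonist-mode qHTS using GeneBLAzer PPAR-delta-UAS-bla HEK293T cells; compound exposure 18 hrs at 37 C over a titration. Ratiometric CCF4 fluorescence at 460/530 nm; concentration-response points fitted to the Hill equation.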

[9] = target: Peroxisome proliferator-activated receptor delta (Homo sapiens) (UniProt Q03181); experiment: as above
Procedure, shortened: as §1

[10] = target: Peroxisome proliferator-activated receptor gamma (Homo sapiens) (UniProt P37231); experiment: qHTS assay for small molecule antagonists of peroxisome proliferator-activated receptor gamma signaling (AID 588537; active means well fitted inhibition curve with a large enough effect in the signal ratio, with a control signal flat, not every such curve was filed as active; the % refers to the signal ratio;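 further: reporter cells co-stimulated with 50 nM rosiglitazone agonist during compound treatment; % of control where 0% means no effect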)
Procedure, shortened: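 Cell-based beta-lactamase assay; GW9662 served as the antagonist control. Stimulation used rosiglitazone, final 50 nM, 16 h, 37 C.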

[11] = target: Vitamin D3 receptor (Homo sapiens) (UniProt P11473); experiment: qHTS assay for small molecule antagonists of vitamin D receptor signaling (AID 588541);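 further: receptor activated by calcitriol during compound treatment; series mostly up to about 77 µM; on the % scale 0 is the no-effect control and ±100 the full control effect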
Procedure, shortened: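 Antagonist-mode beta-lactamase reporter assay: HEK293T VDR-UAS-bla cells were exposed to titrated compound alongside 1-alpha,25-dihydroxyvitamin D3 at 3 nM final for 16 h. Values were normalized to the 50 nM agonist control and DMSO basal, with IC50 and efficacy from Hill equation fits.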

[12] = qHTS assay for small molecule agonists of the antioxidant response element (ARE) signaling pathway (AID 651741; active means well fitted activation curve with a large enough effect in the signal ratio; the % refers to the signal ratio; further: % of control where 0% means no effect)
Procedure, shortened: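 Agonist activity is measured as ARE-driven beta-lactamase expression in a stable HepG2 reporter line, using 16 h compound treatment at 37 C and a FRET substrate fluorescence readout after 2 h.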

[13] = qHTS assay for small molecule activators of the nuclear factor-kappa B (NF-kB) signaling pathway (AID 651749; active means well fitted activation curve with a large enough effect in the signal ratio; the % refers to the signal ratio; further: series mostly up to about 77 µM; % of control where 0% means no effect); conditions: NF-kB-bla ME-180 cells, beta-lactamase FRET ratio, 16 h; stronger effect = higher value
Procedure, shortened: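 FRET-based beta-lactamase detection in ME-180 cells reports NF-kB response-element-driven transcription following overnight (16 hr) compound treatment.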

[14] = qHTS assay to identify small molecules that stimulate interleukin-8 (IL-8) secretion (AID 651758; active means well fitted activation curve with a large enough effect in the signal ratio; the % refers to the signal ratio; further: potency means the concentration at half of the fitted maximal effect; on activation: 0% is about no effect)
Procedure, shortened: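 Secreted IL-8 measured homogeneously by TR-FRET (two labelled anti-IL-8 antibodies, 1-3 h at room temperature) after a 16 h, 37 C compound treatment of THP-1 cells at 2000 cells/well.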

[15] = target: Phospholipid hydroperoxide glutathione peroxidase GPX4 (Homo sapiens) (UniProt P36969); experiment: Primary qHTS Assay for Inhibitors of Recombinant Selenoprotein Glutathione Peroxidase 4 (GPX4) (AID 1845192; active means well fitted curve in the direction sought with a large enough effect; an effect the other way counts as inactive or inconclusive; further: nearly all actives have a fitted effect of over 65% in size; further: potency means the concentration at half of the fitted maximal effect)
Procedure, shortened: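 NADPH consumption followed by fluorescence at 340/450 nm, t=0 and after 15 min at room temperature. Reaction started with cumene hydroperoxide (0.5 mM final) after 30 min compound–GPX4 preincubation; final 200 nM GPX4, 100 nM GR, 1 mM GSH, 0.5 mM NADPH.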

[16] = Cell Viability - MRC5 (AID 434); conditions: MRC5 lung fibroblast viability, qHTS;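 further: potency means the concentration at half of the fitted maximal effect; cells exposed to compound for 40 hours at 37 °C; potency reflects cytotoxicity seen as loss of intracellular ATP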
Procedure, shortened: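 AC50 values come from Hill-equation fits of intracellular ATP loss, measured by CellTiter-Glo luminescence. Normal lung fibroblasts (MRC5) had 40 hr compound treatment at 37 C, normalized between DMSO and 100 uM tamoxifen.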

[17] = target: Nuclear receptor ROR-gamma (Homo sapiens) (UniProt P51449); experiment: qHTS assay for small molecule antagonists of the retinoid-related orphan receptor gamma (ROR-gamma) signaling pathway (AID 651802; active means well fitted curve in the direction sought with a large enough effect; an effect the other way counts as inactive or inconclusive;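 further: CHO cells with doxycycline-induced ROR-gamma expression; luciferase reporter luminescence driven by ROR response element; series mostly up to about 92 µM; on the % scale 0 is the no-effect control and ±100 the full control effect; nearly all actives have a fitted effect of over 60% in size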)
Procedure, shortened: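 Luciferase read-out: ONE-Glo luminescence after 30 min at room temperature, following 16hr doxycycline induction at 37C, 5% CO2 of CHO cells with TET-inducible ROR and RORE-LUC reporter; decreased luminescence = reduced reporter activity.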

[18] = qHTS assay for cell viability of the p53RE-bla HCT-116 cell line (AID 743292; active means well fitted curve in the direction sought with a large enough effect; an effect the other way counts as inactive or inconclusive; further: on the % scale 0 is the no-effect control and ±100 the full control effect; nearly all actives have a fitted effect of over 55% in size)
Procedure, shortened: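 ATP-based luminescent viability (CellTiter-Glo, 30 min RT) after 16 h compound treatment at 37 C of p53RE-bla HCT-116 cells, seeded at 4,000 cells/well and rested 5 h before dosing.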

[19] = target: Ubiquitin carboxyl-terminal hydrolase 1 (Homo sapiens) (UniProt O94782); experiment: Inhibitors of USP1/UAF1: Pilot qHTS (AID 504865; active means well fitted curve in the direction sought with a large enough effect; an effect the other way counts as inactive or inconclusive;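 further: rhodamine fluorescence freed from ubiquitin-rhodamine substrate followed over time; top concentration of the series differs between compounds; on the % scale 0 is the no-effect control and ±100 the full control effect; nearly all actives have a fitted effect of over 35% in size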)
Procedure, shortened: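 In 50mM HEPES pH 7.8 containing 0.5mM EDTA, 1mM TCEP, 0.1 mg/ml BSA and 0.01% Tween-20, 1nM USP1/UAF1 is exposed to compound for 15 min, then Ub-Rho (150nM final) is added and fluorescence is read over time.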

[20] = MultiTox-Fluor Cytotoxicity Assay - LYMP1-001 - Dead Cells (AID 946; active means well fitted curve in the direction sought with a large enough effect; an effect the other way counts as inactive or inconclusive)
Procedure, shortened: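 Cytotoxicity as increased dead-cell protease fluorescence (bis-AAF-R110, 485/520 nm), read 60 min after MultiTox-Fluor reagent. Human lymphoblastoid line exposed 16 h; Hill-fitted AC50, with DMSO as 0% and 15 uM tetraoctylammonium bromide as 100%.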

Estrogen receptor (Homo sapiens), sequence (P03372 whole entry, looked up): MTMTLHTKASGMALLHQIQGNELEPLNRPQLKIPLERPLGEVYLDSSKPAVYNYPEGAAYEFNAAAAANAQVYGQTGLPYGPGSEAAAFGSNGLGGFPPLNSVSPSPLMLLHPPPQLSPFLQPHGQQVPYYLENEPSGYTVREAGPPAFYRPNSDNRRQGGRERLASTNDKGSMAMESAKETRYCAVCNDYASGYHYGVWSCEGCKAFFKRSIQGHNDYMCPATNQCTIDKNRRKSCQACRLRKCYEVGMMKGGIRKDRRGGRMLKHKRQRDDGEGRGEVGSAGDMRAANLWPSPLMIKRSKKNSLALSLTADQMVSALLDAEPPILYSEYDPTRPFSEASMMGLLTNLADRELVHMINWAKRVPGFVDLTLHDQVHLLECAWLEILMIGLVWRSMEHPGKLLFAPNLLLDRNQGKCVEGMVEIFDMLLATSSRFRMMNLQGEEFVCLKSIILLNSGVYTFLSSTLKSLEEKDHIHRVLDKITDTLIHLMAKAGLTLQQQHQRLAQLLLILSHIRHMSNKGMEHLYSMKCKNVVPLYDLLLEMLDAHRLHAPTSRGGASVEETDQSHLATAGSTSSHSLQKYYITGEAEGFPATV
Peroxisome proliferator-activated receptor delta (Homo sapiens), sequence (Q03181 whole entry, looked up): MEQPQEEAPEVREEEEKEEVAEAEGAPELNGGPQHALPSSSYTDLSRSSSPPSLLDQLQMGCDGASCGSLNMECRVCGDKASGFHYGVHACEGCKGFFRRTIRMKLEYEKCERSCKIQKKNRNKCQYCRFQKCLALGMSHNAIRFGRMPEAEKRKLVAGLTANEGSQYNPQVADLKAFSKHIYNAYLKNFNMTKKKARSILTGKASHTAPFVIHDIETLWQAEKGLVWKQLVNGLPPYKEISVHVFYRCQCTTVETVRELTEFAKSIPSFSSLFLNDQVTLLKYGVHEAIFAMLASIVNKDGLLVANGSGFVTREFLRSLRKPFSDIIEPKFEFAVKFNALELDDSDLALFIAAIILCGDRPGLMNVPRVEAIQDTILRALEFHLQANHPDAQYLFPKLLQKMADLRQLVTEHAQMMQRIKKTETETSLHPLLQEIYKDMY
Phospholipid hydroperoxide glutathione peroxidase GPX4 (Homo sapiens), sequence (P36969 whole entry, looked up): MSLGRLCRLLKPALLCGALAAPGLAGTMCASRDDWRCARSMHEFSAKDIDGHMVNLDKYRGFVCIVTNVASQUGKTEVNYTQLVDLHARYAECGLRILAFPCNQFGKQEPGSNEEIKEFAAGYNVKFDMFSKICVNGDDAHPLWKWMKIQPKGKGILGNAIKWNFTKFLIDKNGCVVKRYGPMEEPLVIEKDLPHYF
Glucocorticoid receptor (Homo sapiens), sequence (P04150 whole entry, looked up): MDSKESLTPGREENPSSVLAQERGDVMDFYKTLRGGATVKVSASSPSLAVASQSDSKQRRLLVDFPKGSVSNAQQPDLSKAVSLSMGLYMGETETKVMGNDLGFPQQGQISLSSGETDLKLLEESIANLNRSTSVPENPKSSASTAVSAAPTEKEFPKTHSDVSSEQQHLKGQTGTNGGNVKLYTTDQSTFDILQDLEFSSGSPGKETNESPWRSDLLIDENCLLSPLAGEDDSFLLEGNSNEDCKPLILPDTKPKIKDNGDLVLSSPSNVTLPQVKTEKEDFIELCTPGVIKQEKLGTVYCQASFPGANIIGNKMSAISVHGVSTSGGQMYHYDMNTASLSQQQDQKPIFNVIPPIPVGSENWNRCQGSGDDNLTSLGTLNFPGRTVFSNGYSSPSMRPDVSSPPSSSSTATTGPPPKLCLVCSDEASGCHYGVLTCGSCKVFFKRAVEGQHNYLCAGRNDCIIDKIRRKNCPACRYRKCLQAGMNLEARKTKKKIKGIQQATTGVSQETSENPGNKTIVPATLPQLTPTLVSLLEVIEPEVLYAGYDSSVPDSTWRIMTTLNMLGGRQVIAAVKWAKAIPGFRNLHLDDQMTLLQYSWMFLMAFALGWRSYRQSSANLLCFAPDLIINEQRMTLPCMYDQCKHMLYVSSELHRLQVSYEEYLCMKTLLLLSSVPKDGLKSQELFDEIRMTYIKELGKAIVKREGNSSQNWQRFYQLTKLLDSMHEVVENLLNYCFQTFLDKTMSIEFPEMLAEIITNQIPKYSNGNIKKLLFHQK
Peroxisome proliferator-activated receptor gamma (Homo sapiens), sequence (P37231 whole entry, looked up): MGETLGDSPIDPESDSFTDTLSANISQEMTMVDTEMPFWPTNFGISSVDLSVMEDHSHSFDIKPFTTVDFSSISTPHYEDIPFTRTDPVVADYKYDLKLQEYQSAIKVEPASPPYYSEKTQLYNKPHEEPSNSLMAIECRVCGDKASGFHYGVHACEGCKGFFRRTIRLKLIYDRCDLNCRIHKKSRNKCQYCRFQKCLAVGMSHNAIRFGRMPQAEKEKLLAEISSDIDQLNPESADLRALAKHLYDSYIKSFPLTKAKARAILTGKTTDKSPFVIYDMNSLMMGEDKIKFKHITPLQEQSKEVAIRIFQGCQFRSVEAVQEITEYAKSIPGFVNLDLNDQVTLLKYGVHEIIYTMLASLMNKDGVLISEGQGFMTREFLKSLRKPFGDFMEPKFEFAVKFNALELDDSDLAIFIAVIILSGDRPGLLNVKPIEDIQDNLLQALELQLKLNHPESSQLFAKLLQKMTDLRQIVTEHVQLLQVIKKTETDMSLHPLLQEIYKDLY
Bile acid receptor (Homo sapiens), sequence (Q96RI1 whole entry, looked up): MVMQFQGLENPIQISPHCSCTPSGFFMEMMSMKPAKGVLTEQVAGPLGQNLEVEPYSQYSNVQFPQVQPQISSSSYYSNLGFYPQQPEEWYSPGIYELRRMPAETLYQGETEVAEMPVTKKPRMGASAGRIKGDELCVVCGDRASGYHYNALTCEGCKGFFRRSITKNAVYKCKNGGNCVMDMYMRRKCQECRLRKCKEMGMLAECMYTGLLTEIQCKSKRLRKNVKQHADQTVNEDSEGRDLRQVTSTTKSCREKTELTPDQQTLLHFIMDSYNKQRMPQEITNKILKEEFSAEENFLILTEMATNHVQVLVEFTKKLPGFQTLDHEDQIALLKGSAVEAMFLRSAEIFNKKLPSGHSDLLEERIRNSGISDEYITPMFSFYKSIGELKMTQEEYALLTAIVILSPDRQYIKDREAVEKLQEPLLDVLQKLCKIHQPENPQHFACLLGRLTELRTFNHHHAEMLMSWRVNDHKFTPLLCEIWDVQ
Vitamin D3 receptor (Homo sapiens), sequence (P11473 whole entry, looked up): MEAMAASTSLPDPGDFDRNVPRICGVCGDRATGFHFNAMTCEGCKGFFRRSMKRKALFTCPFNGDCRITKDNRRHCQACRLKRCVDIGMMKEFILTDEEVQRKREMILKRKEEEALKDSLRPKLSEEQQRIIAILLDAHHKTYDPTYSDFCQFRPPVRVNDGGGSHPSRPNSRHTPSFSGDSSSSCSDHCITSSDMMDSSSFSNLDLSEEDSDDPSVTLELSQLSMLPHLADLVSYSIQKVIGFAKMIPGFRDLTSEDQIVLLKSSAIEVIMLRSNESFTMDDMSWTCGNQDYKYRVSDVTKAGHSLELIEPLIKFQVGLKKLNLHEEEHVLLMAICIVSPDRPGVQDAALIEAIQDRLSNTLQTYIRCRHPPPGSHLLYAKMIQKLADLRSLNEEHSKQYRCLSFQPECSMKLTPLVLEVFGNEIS
Nuclear receptor ROR-gamma (Homo sapiens), sequence (P51449 whole entry, looked up): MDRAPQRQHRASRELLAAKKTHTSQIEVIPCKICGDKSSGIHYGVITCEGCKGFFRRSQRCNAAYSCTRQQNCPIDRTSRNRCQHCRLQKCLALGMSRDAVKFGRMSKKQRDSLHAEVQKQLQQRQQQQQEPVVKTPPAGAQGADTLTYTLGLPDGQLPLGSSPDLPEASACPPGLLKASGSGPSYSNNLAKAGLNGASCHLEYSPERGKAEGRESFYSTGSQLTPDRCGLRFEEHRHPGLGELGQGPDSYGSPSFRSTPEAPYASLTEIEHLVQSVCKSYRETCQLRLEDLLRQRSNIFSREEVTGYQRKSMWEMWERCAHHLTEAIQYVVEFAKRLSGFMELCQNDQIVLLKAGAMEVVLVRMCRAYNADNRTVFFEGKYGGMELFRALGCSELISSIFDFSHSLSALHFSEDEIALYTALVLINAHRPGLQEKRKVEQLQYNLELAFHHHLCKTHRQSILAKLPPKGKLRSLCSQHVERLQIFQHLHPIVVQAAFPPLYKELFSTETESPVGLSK
Ubiquitin carboxyl-terminal hydrolase 1 (Homo sapiens), sequence (O94782 whole entry, looked up): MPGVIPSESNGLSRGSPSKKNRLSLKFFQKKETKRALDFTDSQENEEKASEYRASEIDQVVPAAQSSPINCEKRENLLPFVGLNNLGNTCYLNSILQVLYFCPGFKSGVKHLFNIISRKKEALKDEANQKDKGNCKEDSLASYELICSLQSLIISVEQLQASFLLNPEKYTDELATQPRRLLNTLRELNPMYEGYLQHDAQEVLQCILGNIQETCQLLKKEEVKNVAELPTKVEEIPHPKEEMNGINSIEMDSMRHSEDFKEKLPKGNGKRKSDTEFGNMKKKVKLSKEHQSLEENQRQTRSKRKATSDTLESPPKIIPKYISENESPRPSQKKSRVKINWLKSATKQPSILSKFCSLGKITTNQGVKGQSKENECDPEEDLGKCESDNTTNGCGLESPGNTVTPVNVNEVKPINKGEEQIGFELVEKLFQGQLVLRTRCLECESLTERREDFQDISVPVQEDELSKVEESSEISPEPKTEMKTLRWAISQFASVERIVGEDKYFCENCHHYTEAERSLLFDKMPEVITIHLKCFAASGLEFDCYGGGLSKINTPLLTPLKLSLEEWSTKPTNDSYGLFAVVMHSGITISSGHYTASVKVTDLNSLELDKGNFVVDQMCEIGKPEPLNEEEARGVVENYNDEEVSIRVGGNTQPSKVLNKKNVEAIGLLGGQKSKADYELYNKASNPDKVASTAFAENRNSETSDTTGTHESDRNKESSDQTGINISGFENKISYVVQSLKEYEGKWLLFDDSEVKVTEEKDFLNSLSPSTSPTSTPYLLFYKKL

O=C(O)CC(C(=O)O)C(CC(=O)O)C(=O)O (stereo not given)
inactive: Potency [1] > 92 µM | outcome [2] | Potency [3] | Potency [4] | Potency [5] | outcome [6] | Potency [7] | Potency [9] | outcome [10] | outcome [11] | Potency [12] | activation [13] -0.643% and 0.457% | Potency [14]
5.81%: max response [8]

CC(=O)c1cc2cccc(OCC(O)CNC(C)C)c2o1 (stereo not given)
inactive: Potency [15]

Clc1cc(Cl)c(Cl)c(Cl)c1Cl
inactive: Potency [1] > 92 µM | Potency [16] > 92 µM | outcome [2] | Potency [5] | Potency [7] | outcome [11] | Potency [12] | Potency [14] | Potency [17] | Potency [18]

CC(=O)OCC1=C(C(=O)O)N2C(=O)[C@@H](NC(=O)CC#N)[C@H]2SC1
inactive: Potency [15]

CN1CC[C@H](CN2c3ccccc3Sc3ccccc32)C1
inactive: Potency [19] | Potency [15]

CCCCC(CC)CN (stereo not given)
-11.9% and 2.89%: max response [8]
75 µM (active) and inactive: Potency [14]
inactive: Potency [1] > 92 µM | Potency [20] | Potency [5] | Potency [7] | Potency [9] | outcome [10] | outcome [11] | Potency [12] | activation [13] -0.627% and -0.116% | Potency [17] | Potency [18]

CCCCCCCCCCCCCCCC(=O)OCC(O)C1OC(=O)C(O)=C1O (stereo not given)
active: Potency [15] 7.08 µM

COC(=O)c1ccc(C=O)cc1
inactive: Potency [1] > 92 µM | Potency [16] > 92 µM | outcome [2] | Potency [20] | Potency [5] | outcome [6] | Potency [7] | Potency [9] | outcome [10] | outcome [11] | Potency [12] | activation [13] -1.54% | Potency [17]
6.11% and 19.8%: max response [8]

c1ccc2c(c1)c1cccc3ccc4cccc2c4c31
inactive: Potency [1] > 92 µM | Potency [4] | Potency [5] | outcome [6] | Potency [7] | Potency [9] | outcome [11] | activation [13] 2.08% and 3.95% | Potency [17] | Potency [18]
25.2% and 42.4%: max response [8]

CO[C@H]1/C=C\O[C@@]2(C)Oc3c(C)c(O)c4c(O)c(c(/C=N/N5CCN(C6CCCC6)CC5)c(O)c4c3C2=O)NC(=O)/C(C)=C\C=C/[C@H](C)[C@H](O)[C@@H](C)[C@@H](O)[C@@H](C)[C@H](OC(C)=O)[C@@H]1C
active: Potency [15] 10 µM

COC(=O)N[C@H](C(=O)N1CCC[C@H]1c1ncc(-c2ccc3c(c2)O[C@@H](c2ccccc2)n2c-3cc3cc(-c4cnc([C@@H]5CCCN5C(=O)[C@@H](NC(=O)OC)C(C)C)[nH]4)ccc32)[nH]1)C(C)C
active: Potency [15] 6.31 µM

CCc1cc2c(cc1CC)CC(NC[C@H](O)c1ccc(O)c3[nH]c(=O)ccc13)C2
active: Potency [15] 10 µM
